Drawing on PubChem BioAssay AID1239 (SRMLSC, 2008), this text covers fold change for 100 compounds.

The whole screen tested about 190,000 compounds, of which about 3,100 (1.6%) were called active. Rule as the data show it: active = fold change above about 3.3; inconclusive = no clear call, values can overlap the other calls; inactive = below that. This excerpt belongs to a sample that is enriched for actives.

The nature of the assay: activators of NF-kB expression in neurons, primary screen, cell-based, HTS (AID 1239). The note with it: human neuronal cells, NF-kB reporter expression; at 12.5 µM; hits give high values.
On to `O=C(Nc1ccc(-c2nnc(-c3ccccc3)o2)cc1)C1CCCO1` (stereo not given), for which the fold change was 4.06 (active).

Consider `C/C(=N\Nc1ncc(Cl)cc1Cl)c1cccs1`, for which the fold change was 4.91 (active).

As to `COc1ccc(NC(=O)c2ccc(C#CC(C)(C)O)cc2)cc1`, the fold change was 1.35 (inactive).

As to `CCC1C/C(=C/c2cccs2)C(=O)/C(=C/c2cccs2)C1` (stereo not given), the fold change is 1.07 (inactive).

As to `CCCOc1ccccc1C1CC(=O)Nc2cc3c(cc21)OCO3` (stereo not given), the fold change was 3.71 (active).

On to `CCOc1ccc(-c2nnc(-c3ccco3)o2)cc1`, for which the fold change was 2.85 (inactive).

On to `Cc1cccc(NC(=S)Nc2ccc(Cl)c(Cl)c2)c1`, for which the fold change is 0.6 (inactive).

`COc1cc(C(=O)NCc2ccc(-n3cccc3)cc2)cc(OC)c1OC`: the fold change was 1.25 (inactive).

As to `COc1ccccc1N1CCN(/N=C\C(Br)=C\c2ccccc2)CC1`, the fold change is 1.33 (inactive).

Take `CCOc1ccc(C(C)=O)cc1CSc1nnc(-c2ccncc2)n1CCOC`: the fold change was 0.95 (inactive).

Consider `O=C(/C=C/c1ccc2c(c1)OCO2)NCc1cn2cc(Cl)ccc2n1`, for which the fold change is 1.09 (inactive).

Regarding `O=C(NCCC1=CCCCC1)c1ccc(Cl)c([N+](=O)[O-])c1`, the fold change was 1.68 (inactive).

On to `O=C(CN1CCOCC1)Nc1ccc(NC(=O)CN2CCOCC2)c(Cl)c1`, for which the fold change is 1.01 (inactive).

As for `COc1cccc(NC(=O)CS(=O)(=O)c2cn(CC(=O)N3CCOCC3)c3ccccc23)c1`, the fold change was 0.88 (inactive).

In the case of `Cn1cc(Cl)c(C(=O)NNC(=S)Nc2cccc(Cl)c2)n1`, the fold change was 1.46 (inactive).

`Cc1ccccc1Nc1scc(-c2ccc(Br)cc2)[n+]1-c1ccccc1C`: the fold change was 0.87 (inactive).

With `Cn1nnc2cc(C(=O)NCCC3=CCCCC3)ccc21`, the fold change was 3.75 (active).

Regarding `O=C(c1ccccc1)N1CCN(C(=O)N2CCCCC2)CC1`, the fold change was 1.3 (inactive).

`C/C(=C\C(=O)c1ccc(Br)cc1)N1CCCCC1`: the fold change is 1.06 (inactive).

For `Cc1ccc(C(=O)NNC(=O)c2cccs2)cc1`, the fold change was 1.67 (inactive).

For the compound `O=C(NNc1ncnc2c1cnn2-c1ccccc1)c1ccco1`, the fold change is 1.27 (inactive).

For the compound `Cc1nn(C)c(C)c1S(=O)(=O)N1CCC(CO)(Cc2ccc(Cl)cc2)CC1`, the fold change was 0.97 (inactive).

For `Cc1csc(SCC(=O)Nc2sccc2C#N)n1`, the fold change is 5.12 (active).

As to `CSc1nc2c(c(=O)[nH]1)C(c1cccc(Cl)c1Cl)CC(=O)N2` (stereo not given), the fold change is 1.18 (inactive).

As for `COc1ccc(CNc2c(CO)cnc3c2cnn3C)cc1`, the fold change is 1.06 (inactive).

As for `Cn1nnnc1SCC(=O)Nc1nc2ccccc2s1`, the fold change was 1.74 (inactive).

As to `O=C(CSc1cccc[n+]1[O-])c1ccc(Cl)cc1`, the fold change was 1.21 (inactive).

As to `Cc1ccc(C(=O)OCc2nc(N)nc(Nc3ccccc3C)n2)cc1`, the fold change is 0.92 (inactive).

Regarding `O=C(Nc1ccc2c(c1)CCC2)c1ccc(Br)s1`, the fold change was 11.1 (active).

In the case of `CSc1ccc(/C=N/NC(=O)c2cccc(Cl)c2)cc1`, the fold change was 3.71 (active).

For `CCCn1c(NC(=O)C23CC4CC(CC(O)(C4)C2)C3)nc2ccccc21`, the fold change was 0.92 (inactive).

With `O=C(O)c1ccc(NC(=O)c2cn(-c3ccccc3)nc2-c2ccc(Cl)cc2)cc1`, the fold change was 1.11 (inactive).

Consider `O=Cc1ccc(Oc2cccc(C(F)(F)F)c2)nc1`, for which the fold change was 1.2 (inactive).

Regarding `COc1ccc(S(=O)(=O)N2CCCCCC2)cc1C(=O)OCC(=O)Nc1cc(C)on1`, the fold change is 0.91 (inactive).

In the case of `O=C(c1cnn2ccccc12)N1CCc2ccccc21`, the fold change is 3.74 (active).

Turning to `NC(=O)c1ccc(NC(=O)COC(=O)C(Cc2ccccc2)NC(=O)c2ccccc2)cc1` (stereo not given), the fold change was 0.99 (inactive).

Turning to `CCOn1c(=O)c(=O)n(O)c2ccccc21`, the fold change is 1.15 (inactive).

For `COc1ccc(NC(C)=O)cc1NC(=O)CN1CCN(C2c3ccccc3-c3ccccc32)CC1`, the fold change is 3.62 (active).

As to `CN1CCNC(=O)C1CC(=O)N1CC=C(c2ccc(F)cc2)CC1` (stereo not given), the fold change is 1.04 (inactive).

In the case of `CN1CCN(C(c2cc3cc4c(cc3[nH]c2=O)OCCO4)c2nnnn2C2CCCC2)CC1` (stereo not given), the fold change is 1.27 (inactive).

Consider `Cn1c(=O)n(C)c2cc(C(=O)Nc3ccc4c(c3)OCO4)ccc21`, for which the fold change was 1.54 (inactive).

With `CN(c1ccc(C(=O)NCCC2=CCCCC2)cc1)S(C)(=O)=O`, the fold change was 3.37 (active).

For the compound `O=C(Nc1cccnc1)c1ccc2c(c1)OCO2`, the fold change was 1.47 (inactive).

For the compound `N/C(=N\OC(=O)CC1CCCCC1)c1ccccc1`, the fold change is 1.45 (inactive).

Turning to `CCOC(=O)/C(C#N)=C/c1ccc(N2CCN(Cc3ccccc3)CC2)cc1`, the fold change is 0.98 (inactive).

For the compound `CCOc1cc(NC(=S)NCc2ccco2)c(OCC)cc1NC(=O)c1ccco1`, the fold change was 1.12 (inactive).

With `Cc1ccc(N=Cc2c(O)n(-c3nccs3)c(=O)c3ccccc23)c(C)c1`, the fold change was 1.01 (inactive).

Regarding `O=C(CSc1nc2ccccc2[nH]1)c1cccs1`, the fold change was 3.8 (active).

For the compound `O=C1CC(c2ccccc2)=NN1c1ccc([N+](=O)[O-])cc1`, the fold change is 1.27 (inactive).

On to `Brc1ccc(-c2nnc(-c3ccccc3)o2)o1`, for which the fold change was 3.89 (active).

In the case of `CCOC(=O)CSC1=N/C(=C/c2ccc(-n3cncn3)cc2)C(=O)N1C(C)=O`, the fold change is 4.34 (active).

Take `O=C1Nc2ccccc2C12Nc1ccccc1S2` (stereo not given): the fold change is 1.44 (inactive).

Turning to `CN(CCN1CCOCC1)Cc1nc(-c2ccc3c(c2)OCO3)no1`, the fold change was 1.23 (inactive).

With `COCc1nnc(NC(=O)c2ccc3c(c2)OCO3)s1`, the fold change is 2.07 (inactive).

On to `N#Cc1c(NC(=O)C2CCCO2)sc2c1CCCCC2` (stereo not given), for which the fold change was 1.1 (inactive).

Consider `COc1cc(CN2CCNC(=O)C2CC(=O)NCCc2ncccc2C)cc(OC)c1` (stereo not given), for which the fold change is 1.05 (inactive).

`O=c1[nH]c2cccnc2n(CCNc2ncc(C(F)(F)F)cc2Cl)c1=O`: the fold change is 1.12 (inactive).

For `CC(=O)c1ccc(N2CCN(CC(=O)Nc3ccccc3N3CCOCC3)CC2)cc1`, the fold change was 1 (inactive).

As to `COc1cc2c(cc1OC)CN(C(=O)c1ccc(S(=O)(=O)N3CCCCCC3)cc1)CC2`, the fold change was 0.87 (inactive).

As to `Cc1nc2sc(C(=O)c3ccccc3)c(N)c2c2c1CCCC2`, the fold change is 1.93 (inactive).

As to `CC(=O)c1sc(NC(=O)c2ccc(C)cc2)nc1C`, the fold change is 3.36 (active).

As to `O=C(OCC#CCSc1nnc(-c2ccncc2)o1)c1sc2ccccc2c1Cl`, the fold change is 1.38 (inactive).

As to `Cc1cccc(NC(=S)NCCc2ccc(F)cc2)c1C`, the fold change was 1.04 (inactive).

As to `NC(=O)N1CCc2ccccc21`, the fold change is 1.08 (inactive).

As for `NS(=O)(=O)c1cccc(NC(=O)COC(=O)/C=C/c2ccco2)c1`, the fold change was 1.19 (inactive).

As to `Cc1ccnc(N2CCCC(C(=O)Nc3cc(F)ccc3C)C2)n1` (stereo not given), the fold change was 1.14 (inactive).

With `CN(C)c1ccnc(Nc2ccc(F)cc2)c1C#N`, the fold change was 1.02 (inactive).

As for `Cc1cccc(-n2c(C)cc(/C=N/NC(N)=S)c2C)c1`, the fold change was 1.29 (inactive).

In the case of `NC(=O)C1CCN(Cc2nc3c(Br)cc(Br)cc3c(=O)[nH]2)CC1`, the fold change was 1.47 (inactive).

As for `O=C(CSc1ccccc1)Nc1ccc(NC(=O)c2ccco2)cc1`, the fold change is 1.45 (inactive).

Regarding `O=C(Nc1ccccc1)Nc1nc2ccccc2s1`, the fold change was 8.18 (active).

`COc1ccc(/C=N/NC(=O)Cn2cc(C(F)(F)F)ccc2=O)cc1`: the fold change is 1.07 (inactive).

On to `Cc1c(NC(=O)CSc2cccc3cccnc23)c(=O)n(-c2ccccc2)n1C`, for which the fold change is 7.73 (active).

On to `O=S(=O)(c1cccs1)N1CCc2ccccc2C1`, for which the fold change is 1.07 (inactive).

In the case of `O=C(Nc1cccc(S(=O)(=O)Nc2ccc(Cl)cc2)c1)c1ccc2c(c1)OCCO2`, the fold change was 0.68 (inactive).

Consider `O=C(COc1ccc(Cl)cc1)NCc1nnc(SCC(=O)NCC2CCCO2)o1` (stereo not given), for which the fold change was 1.01 (inactive).

`COC(=O)[C@H](C)[C@H]1C[C@]1(C)[C@H](NC(=O)OCc1ccccc1)c1ccccc1`: the fold change was 0.97 (inactive).

As to `Cc1cc(C)nc(N/N=C/c2c(C)oc3ccccc23)n1`, the fold change was 1.11 (inactive).

For `O=C(NCCC1=CCCCC1)C1CCN(Cc2cnn(-c3ccccc3)c2-n2cccc2)CC1`, the fold change is 0.8 (inactive).

Consider `O=c1nc(N/N=C/c2ccco2)cn[nH]1`, for which the fold change was 1.22 (inactive).

Take `CCOc1ccc(Nc2nc(Cl)nc(N3CCN(c4ccc(OC)cc4)CC3)n2)cc1`: the fold change was 0.61 (inactive).

With `Cc1ccccc1N1C(=O)C(Oc2ccc(Cl)cc2)C1CNCC1CCCO1` (stereo not given), the fold change was 1.25 (inactive).

As to `O=C(NCc1ccccc1)C1=C[C@@H](c2ccc(C(F)(F)F)cc2)C[C@@H](OCc2ccc(CO)cc2)O1`, the fold change was 0.94 (inactive).

With `Cc1ccc(-c2cn3cc([N+](=O)[O-])ccc3n2)cc1`, the fold change was 4.75 (active).

On to `Cc1cccc2c(=O)n3c(nc12)CCCCC3`, for which the fold change is 1.11 (inactive).

With `O=C(OCc1ccc(Br)cc1)c1cccc(-c2nnc(-c3ccccc3)o2)c1`, the fold change is 1.7 (inactive).

As to `CCOc1cc(NC(=S)NCCCN(C)C)c(OCC)cc1NC(=O)C1CC1`, the fold change was 0.96 (inactive).

Take `Cc1ccc(S(=O)(=O)Nc2nc3ccccc3s2)cc1[N+](=O)[O-]`: the fold change is 1.51 (inactive).

As for `COc1cccc(C(=O)Nc2ccc(N3CCCC3)cc2)c1`, the fold change is 3.3 (active).

On to `CC1CCN(CC(=O)c2c[nH]c3ccccc23)CC1`, for which the fold change was 0.78 (inactive).

Turning to `NS(=O)(=O)c1cc(C(=O)NCCOc2ccccc2)c(Cl)cc1Cl`, the fold change was 0.66 (inactive).

For the compound `O=C(/C=C/c1ccc(Cl)cc1)Nc1ccc(S(=O)(=O)Nc2ncccn2)cc1`, the fold change was 0.93 (inactive).

With `Cn1cc(/C=C/c2nc3ccccc3c(=O)n2-c2cccc([N+](=O)[O-])c2)c2ccccc21`, the fold change was 1.02 (inactive).

With `Cc1ccc(NC(=O)c2csc3c2CCCC3)cc1`, the fold change was 1.12 (inactive).

On to `N#CCC(=O)N/N=C/c1ccc(SCC(=O)Nc2ccccc2)o1`, for which the fold change is 1.28 (inactive).

`CN1CCN(/N=C/c2ccc(-c3ccc([N+](=O)[O-])cc3)o2)CC1`: the fold change is 1.75 (inactive).

For `CN(C)c1ccnc2sc3c(=O)n(Cc4ccccc4)cnc3c12`, the fold change was 0.86 (inactive).

For `Cc1nn2cc(-c3ccc(Cl)cc3)cnc2c1Br`, the fold change was 4.06 (active).

Regarding `CC1(C)CC(=O)CC2(C1)NCC(c1ccccc1Cl)c1c2[nH]c2ccccc12` (stereo not given), the fold change is 0.75 (inactive).

For `COc1ccc(/C=C/C(=O)Nc2ccc3c(c2)OCCO3)cc1OC`, the fold change is 0.68 (inactive).
